# The panel holds about 83,000 compounds, 20% with a hit somewhere; the sample as a whole holds those more often.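 Plates (96-well) were seeded with cells, treated with compound at one concentration, and incubated for 48 hours before percent growth was determined.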 Activity calls are given as the source filed them. Rule for the calls: active = growth percent below 10; inactive = the rest.
# System: MDA-MB-468 breast
# Test: NCI-60 one-dose screen, 48 h (100 = growth as untreated, 0 = no growth, -100 = all killed)
# Details: 10 µM unless noted
row,Structure (SMILES),growth
1,CN1CCN(CC#CCOC(=O)CNC(=O)[C@]23CCC(C)(C)C[C@H]2C2=CC[C@@H]4[C@@]5(C)CC[C@H](O)C(C)(C)[C@@H]5CC[C@@]4(C)[C@]2(C)CC3)CC1,97.5% (inactive)
2,COc1ccc(-c2c3c(N)c4c(nc3nc3c2c(C)nn3-c2ccccc2)CCCCC4)cc1,76% (inactive)
3,CCOC(=O)c1ccc(NC2=C(Cl)C(=O)c3nc(C)ccc3C2=O)cc1,-24.6% (active)
4,C=C(C)[C@@H]1CC[C@]2(C(=O)NCCNCCNCCN)CC[C@]3(C)[C@H](CC[C@@H]4[C@@]5(C)CCC(=O)C(C)(C)[C@@H]5CC[C@]43C)[C@@H]12,-49.1% [100 µM] (active)
5,COc1ccc(-c2nn(-c3cccc(Cl)c3)cc2/C=C2\C(=N)N(c3ccccc3)N=C2N)cc1,57.6% (inactive)
6,O=C(O)c1ccc2c(c1)C(=O)c1ccccc1C2=O,-2.97% (active)
7,Cc1oc(-c2ccc(Cl)cc2)nc1C1=NN(C(=O)c2ccncc2)C(c2ccccc2)C1 (stereo unspecified),108% (inactive)
8,N#Cc1cnc(NCCc2ccncc2)nc1-n1cnc2ccccc21,74.2% (inactive)
9,COc1cc2nc3c(=O)n(CCN(C)C)cnn3c(=O)c2cc1OC,104% (inactive)
10,CCCCCCCCn1ccc2cc(NC(=O)CN3CCN(c4cc(C)nc(Cl)n4)CC3)ccc21,56.6% (inactive)
11,C/C(=N\NC(=S)Nc1ccccc1)c1ccccn1,-10.2% (active)
12,COc1ccc(/C=C(\C#N)n2nnc3cc(Cl)ccc32)cc1,18.5% (inactive)
13,CC(C)C1=NOC(=O)C1=Cc1cn(-c2cccnc2)nc1-c1ccccc1,108% (inactive)
14,CC[C@]12C=CCN3CC[C@@]4(c5cc(NC(=O)COc6cc(O)c7c(=O)cc(-c8ccccc8)oc7c6)c(OC)cc5N(C)[C@H]4[C@@](O)(C(=O)OC)[C@@H]1OC(C)=O)[C@@H]32,-74.6% (active)
15,Cc1ccc(-c2nc(N3CCNCC3)c3oc(-c4ccccc4)nc3n2)cc1,-31.4% (active)
16,C=C1C(=O)O[C@H]2[C@H]1CC/C(COC(=O)/C=C\C(=O)NCc1ccc(Cn3c(=O)sn(CCCI)c3=O)cc1)=C\CC[C@@]1(C)O[C@@H]21,-82.1% (active)
17,CCOC(=O)NNC(=S)Nc1ccccc1,97.7% (inactive)
18,CC(C)c1ccc(NC(=O)Nc2ccc(NC(=O)CCCC(=O)NOCc3ccccc3)cc2)cc1,85% (inactive)

row,Structure (SMILES),growth
1,Clc1ccc(N/N=C(/c2ccccc2)c2ccccn2)nc1,4.13% (active)
2,C/C(=C(/C)C1CC1CCN(C(=O)c1ccc([N+](=O)[O-])cc1)S(=O)(=O)c1ccc(C)cc1)C1CCCCC1 (stereo unspecified),82.5% (inactive)
3,COc1cc(-c2ncn(/C=C\c3nnco3)n2)cc(C(F)(F)F)c1,-28.9% (active)
4,CCN1CCN(Cc2ccc(C(=O)Nc3nc4ccc(Oc5ccnc(C(=O)NC)c5)cc4s3)cc2C(F)(F)F)CC1,36.1% (inactive)
5,CCCCCO/N=C\c1c2c(O)c3c(O)c(C)c4c(c3c1O)C(=O)C(C)(O/C=C\C(OC)C(C)C(OC(C)=O)C(C)C(O)C(C)C(O)C(C)/C=C\C=C(\C)C(=O)N2)O4 (stereo unspecified),0.538% (active)
6,COc1ccc(C(=O)c2c(N)c(C#N)cn2-c2cccc(OC)c2)cc1,-3.17% (active)
7,COc1ccc(NC(=O)c2sc3nc4c(cc3c2N)C(O)CCC4)cc1 (stereo unspecified),92.2% (inactive)
8,COc1cccc(OC(=O)c2ccccc2)c1OC(=O)c1ccccc1,39.4% (inactive)
9,Cc1ccc(C)c(CCO)c1,93.5% (inactive)
10,O=C(/C=C\c1ccnc2ccccc12)c1ccc([N+](=O)[O-])cc1,57.5% (inactive)
11,COc1ccc(-c2nc(-c3nc4cc(C)c(C)cc4[nH]3)cc3c2[nH]c2ccccc23)cc1,-27.7% (active)
12,COc1ccc2c(c1)c(-c1nc(-c3ccc4ccccc4c3)cs1)cn2C,10.4% (inactive)
13,COc1cc(/C=C/C(=O)c2cc(OC)c(OC)c(OC)c2)ccc1OCc1ccccc1,21.5% (inactive)
14,O=C(CN1C(=O)S/C(=C\c2ccccc2)C1=O)Nc1ncc(Cc2ccccc2Cl)s1,115% (inactive)
15,C=CC(=O)N[C@@H](Cc1ccc(-c2cc(Cl)cc(Cl)c2)cc1)[C@@H](O)[C@H](O)C(=O)O,101% (inactive)
16,Cc1ccccc1C(=O)NN,121% (inactive)
17,O=C(C(Br)Br)C(Br)C(Br)c1ccccc1 (stereo unspecified),9.8% (active)
18,Cc1nc(Nc2ccccn2)sc1C(=O)/C=C/c1ccc(Cl)cc1,16.4% (inactive)
